Common to all, as to set-up: scale not given: direction of the effect not stated beside the values
In test [1] the target is Protein translocase subunit SecA (Escherichia coli (strain K12)) (UniProt P10408). Put plainly: Assay to Identify E. coli SecA ATPase Inhibitors. The format is functional. As to conditions: 30 µM.
For test [2], the target named is T1, Ubiquitin-activating enzyme e1, putative (Leishmania donovani (strain BPK282A1)) (UniProt E9BSI1).
T1 sequence (whole entry): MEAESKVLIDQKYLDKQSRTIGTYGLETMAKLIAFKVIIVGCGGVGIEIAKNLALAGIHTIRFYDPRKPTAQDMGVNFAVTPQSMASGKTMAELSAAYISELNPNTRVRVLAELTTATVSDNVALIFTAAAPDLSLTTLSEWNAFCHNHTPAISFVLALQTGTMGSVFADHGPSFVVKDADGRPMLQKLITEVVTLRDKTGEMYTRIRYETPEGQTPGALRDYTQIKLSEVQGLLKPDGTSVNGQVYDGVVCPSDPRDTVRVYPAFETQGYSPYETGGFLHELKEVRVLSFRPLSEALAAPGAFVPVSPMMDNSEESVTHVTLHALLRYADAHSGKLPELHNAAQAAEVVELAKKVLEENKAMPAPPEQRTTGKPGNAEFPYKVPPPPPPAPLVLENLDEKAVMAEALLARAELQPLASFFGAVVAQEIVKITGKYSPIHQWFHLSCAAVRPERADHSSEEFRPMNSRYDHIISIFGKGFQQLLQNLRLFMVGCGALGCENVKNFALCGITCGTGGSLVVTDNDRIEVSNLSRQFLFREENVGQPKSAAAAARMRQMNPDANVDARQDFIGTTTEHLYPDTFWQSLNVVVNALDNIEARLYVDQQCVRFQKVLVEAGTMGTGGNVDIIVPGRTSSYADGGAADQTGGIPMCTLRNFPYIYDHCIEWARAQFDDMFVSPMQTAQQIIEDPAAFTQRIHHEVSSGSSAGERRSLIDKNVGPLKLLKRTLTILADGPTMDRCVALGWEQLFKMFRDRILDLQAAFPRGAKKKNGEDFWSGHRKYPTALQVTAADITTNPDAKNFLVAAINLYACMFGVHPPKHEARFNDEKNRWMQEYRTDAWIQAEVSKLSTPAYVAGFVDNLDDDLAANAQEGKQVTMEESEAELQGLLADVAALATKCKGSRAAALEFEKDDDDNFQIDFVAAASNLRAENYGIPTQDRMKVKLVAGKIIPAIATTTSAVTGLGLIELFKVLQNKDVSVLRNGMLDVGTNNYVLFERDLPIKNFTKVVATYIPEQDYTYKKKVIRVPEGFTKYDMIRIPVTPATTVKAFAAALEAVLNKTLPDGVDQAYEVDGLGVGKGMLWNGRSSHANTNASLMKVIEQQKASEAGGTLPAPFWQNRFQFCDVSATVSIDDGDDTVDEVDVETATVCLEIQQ
Put plainly: Leishmania donovani Ubiquitin Activating Enzyme (LdE1). The format is functional. The conditions noted are these: 30 µM.

The target of test [3] is Sialic acid-binding Ig-like lectin 9 (Homo sapiens) (UniProt Q9Y336). As to the kind of experiment: Hs-Siglec9 ALPHAscreen SOP 20170721. As to conditions: 10 µM.
A further test has as its system Trypanosoma cruzi. As to the kind of experiment: Trypanosoma cruzi phosphomannomutase and mannose-1-phosphate guanylyltransferase assay. The format is functional. The conditions noted are these: 10 µM.
In test [4] the target is T2, Arginase-2, mitochondrial (Homo sapiens) (UniProt P78540).
T2 sequence (whole entry): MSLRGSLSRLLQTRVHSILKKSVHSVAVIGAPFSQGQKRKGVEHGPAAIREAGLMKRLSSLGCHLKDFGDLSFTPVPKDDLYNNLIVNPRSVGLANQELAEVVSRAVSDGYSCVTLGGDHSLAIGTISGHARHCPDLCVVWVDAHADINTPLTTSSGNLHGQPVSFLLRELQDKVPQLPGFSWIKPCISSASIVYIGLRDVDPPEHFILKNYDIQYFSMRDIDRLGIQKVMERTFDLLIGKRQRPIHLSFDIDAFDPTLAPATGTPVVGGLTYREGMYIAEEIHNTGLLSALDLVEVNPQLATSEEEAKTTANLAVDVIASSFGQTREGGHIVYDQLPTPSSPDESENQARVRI
Put plainly: in vitro enzyme assay to detect the production of urea directly proportional to the activity of Arginase II. Note: in the data most compounds retested in dose-response had high values. The format is functional. As to conditions: 33.3 µM.

The target in test [5] is T3, Proteasome subunit beta (Trypanosoma cruzi) (UniProt O96673).
T3 sequence (whole entry): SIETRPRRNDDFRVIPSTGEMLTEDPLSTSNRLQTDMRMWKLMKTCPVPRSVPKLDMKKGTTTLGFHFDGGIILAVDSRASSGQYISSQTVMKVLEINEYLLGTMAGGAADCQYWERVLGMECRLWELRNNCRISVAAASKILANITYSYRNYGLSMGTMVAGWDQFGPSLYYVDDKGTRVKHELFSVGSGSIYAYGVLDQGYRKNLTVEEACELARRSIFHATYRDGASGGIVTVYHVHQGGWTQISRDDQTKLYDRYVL
As to the kind of experiment: Trypanosoma cruzi proteasome chymotrypsin-like activity (TcProtChymo) assay. Note: in the data most compounds retested in dose-response had high values. The format is functional. The conditions noted are these: 9.37 µM.

The species named for another test is Homo sapiens. Put plainly: To identify inhibition of the IFN signalling (Jak-Stat) pathway via expression of an eGFP reporter gene under the control of an IFN-stimulated response element (ISRE) containing MxA promoter. As to conditions: 30 µM. The format is functional.
Test [6] deals with T4, Tyrosyl-tRNA synthetase, putative (Trypanosoma cruzi (strain CL Brener)) (UniProt Q4DSP6).
T4 sequence (whole entry): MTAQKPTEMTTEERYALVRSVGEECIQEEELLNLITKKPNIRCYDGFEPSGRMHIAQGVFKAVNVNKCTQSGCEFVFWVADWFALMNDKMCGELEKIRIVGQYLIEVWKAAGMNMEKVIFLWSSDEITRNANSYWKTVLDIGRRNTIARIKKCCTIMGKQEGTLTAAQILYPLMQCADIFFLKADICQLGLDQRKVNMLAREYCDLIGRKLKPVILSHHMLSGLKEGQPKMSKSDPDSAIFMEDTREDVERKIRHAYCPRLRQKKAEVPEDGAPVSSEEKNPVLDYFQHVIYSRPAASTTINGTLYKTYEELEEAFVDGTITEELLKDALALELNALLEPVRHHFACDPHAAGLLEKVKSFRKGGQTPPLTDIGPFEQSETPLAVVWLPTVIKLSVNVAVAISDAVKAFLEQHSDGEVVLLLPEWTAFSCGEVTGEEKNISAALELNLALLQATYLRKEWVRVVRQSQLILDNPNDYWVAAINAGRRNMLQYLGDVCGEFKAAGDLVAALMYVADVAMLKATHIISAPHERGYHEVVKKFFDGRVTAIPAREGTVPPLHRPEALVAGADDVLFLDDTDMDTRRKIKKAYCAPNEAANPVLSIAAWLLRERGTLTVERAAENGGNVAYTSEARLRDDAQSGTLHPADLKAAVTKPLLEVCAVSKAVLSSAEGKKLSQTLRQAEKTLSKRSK
As to the kind of experiment: Trypanosoma cruzi tyrosyl tRNA synthetase (TcYRS) _High Tyrosine SOP. Note: in the data most compounds retested in dose-response had high values. Format: functional. The conditions noted are these: 30 µM.

The target of test [7] is T4, Tyrosyl-tRNA synthetase, putative (Trypanosoma cruzi (strain CL Brener)). As to the kind of experiment: Trypanosoma cruzi tyrosyl tRNA synthetase (TcYRS) SOP. As to conditions: 30 µM. Format: functional.
In test [8] the target is Chromo domain-containing protein 1 (Saccharomyces cerevisiae (strain ATCC 204508 / S288c) (Baker's yeast)) (UniProt P32657). As to the kind of experiment: ScCHD-1 Enzyme Inhibition Assay. Note: in the data most compounds retested in dose-response had high values. The format is functional. As to conditions: 30 µM.

For some assays here: Results with a measured potency or affinity are listed apart.

Sequence of Sialic acid-binding Ig-like lectin 9 (Homo sapiens) (Q9Y336 whole entry): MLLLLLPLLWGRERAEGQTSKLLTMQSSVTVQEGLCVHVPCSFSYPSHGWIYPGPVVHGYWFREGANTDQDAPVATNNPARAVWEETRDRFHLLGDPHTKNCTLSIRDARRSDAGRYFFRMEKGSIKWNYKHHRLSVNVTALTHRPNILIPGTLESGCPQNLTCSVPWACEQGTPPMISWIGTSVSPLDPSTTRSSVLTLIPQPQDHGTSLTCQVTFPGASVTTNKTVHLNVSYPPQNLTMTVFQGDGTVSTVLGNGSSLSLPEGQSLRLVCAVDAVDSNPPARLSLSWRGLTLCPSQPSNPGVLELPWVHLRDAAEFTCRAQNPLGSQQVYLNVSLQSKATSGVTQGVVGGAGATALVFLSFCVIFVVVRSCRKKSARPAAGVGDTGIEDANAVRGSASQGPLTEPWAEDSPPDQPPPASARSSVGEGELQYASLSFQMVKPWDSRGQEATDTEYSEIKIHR
Sequence of Protein translocase subunit SecA (Escherichia coli (strain K12)) (P10408 whole entry): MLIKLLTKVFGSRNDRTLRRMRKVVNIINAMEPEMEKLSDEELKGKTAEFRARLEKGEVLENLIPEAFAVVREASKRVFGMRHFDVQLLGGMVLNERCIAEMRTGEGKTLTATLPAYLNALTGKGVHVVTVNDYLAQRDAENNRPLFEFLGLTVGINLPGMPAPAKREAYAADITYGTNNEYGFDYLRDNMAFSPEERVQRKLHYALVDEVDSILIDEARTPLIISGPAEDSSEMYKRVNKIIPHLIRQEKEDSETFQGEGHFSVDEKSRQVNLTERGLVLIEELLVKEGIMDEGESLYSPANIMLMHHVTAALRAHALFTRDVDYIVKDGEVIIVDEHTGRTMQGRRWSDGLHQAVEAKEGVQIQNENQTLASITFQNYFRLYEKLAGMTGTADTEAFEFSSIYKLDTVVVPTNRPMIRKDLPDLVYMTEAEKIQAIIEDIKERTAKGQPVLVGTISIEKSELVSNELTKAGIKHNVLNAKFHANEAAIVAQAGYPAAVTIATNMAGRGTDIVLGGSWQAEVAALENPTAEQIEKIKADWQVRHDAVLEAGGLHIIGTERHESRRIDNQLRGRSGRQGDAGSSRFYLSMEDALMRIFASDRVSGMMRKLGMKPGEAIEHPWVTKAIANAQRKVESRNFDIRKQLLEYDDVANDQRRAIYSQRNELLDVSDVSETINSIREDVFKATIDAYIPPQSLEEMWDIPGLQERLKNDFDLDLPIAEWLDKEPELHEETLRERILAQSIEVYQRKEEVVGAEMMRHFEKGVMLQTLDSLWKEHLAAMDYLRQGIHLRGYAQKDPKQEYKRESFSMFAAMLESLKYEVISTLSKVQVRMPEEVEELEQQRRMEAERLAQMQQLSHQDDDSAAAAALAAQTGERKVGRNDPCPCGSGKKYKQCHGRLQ
Sequence of Chromo domain-containing protein 1 (Saccharomyces cerevisiae (strain ATCC 204508 / S288c) (Baker's yeast)) (P32657 whole entry, the tested form may be a part): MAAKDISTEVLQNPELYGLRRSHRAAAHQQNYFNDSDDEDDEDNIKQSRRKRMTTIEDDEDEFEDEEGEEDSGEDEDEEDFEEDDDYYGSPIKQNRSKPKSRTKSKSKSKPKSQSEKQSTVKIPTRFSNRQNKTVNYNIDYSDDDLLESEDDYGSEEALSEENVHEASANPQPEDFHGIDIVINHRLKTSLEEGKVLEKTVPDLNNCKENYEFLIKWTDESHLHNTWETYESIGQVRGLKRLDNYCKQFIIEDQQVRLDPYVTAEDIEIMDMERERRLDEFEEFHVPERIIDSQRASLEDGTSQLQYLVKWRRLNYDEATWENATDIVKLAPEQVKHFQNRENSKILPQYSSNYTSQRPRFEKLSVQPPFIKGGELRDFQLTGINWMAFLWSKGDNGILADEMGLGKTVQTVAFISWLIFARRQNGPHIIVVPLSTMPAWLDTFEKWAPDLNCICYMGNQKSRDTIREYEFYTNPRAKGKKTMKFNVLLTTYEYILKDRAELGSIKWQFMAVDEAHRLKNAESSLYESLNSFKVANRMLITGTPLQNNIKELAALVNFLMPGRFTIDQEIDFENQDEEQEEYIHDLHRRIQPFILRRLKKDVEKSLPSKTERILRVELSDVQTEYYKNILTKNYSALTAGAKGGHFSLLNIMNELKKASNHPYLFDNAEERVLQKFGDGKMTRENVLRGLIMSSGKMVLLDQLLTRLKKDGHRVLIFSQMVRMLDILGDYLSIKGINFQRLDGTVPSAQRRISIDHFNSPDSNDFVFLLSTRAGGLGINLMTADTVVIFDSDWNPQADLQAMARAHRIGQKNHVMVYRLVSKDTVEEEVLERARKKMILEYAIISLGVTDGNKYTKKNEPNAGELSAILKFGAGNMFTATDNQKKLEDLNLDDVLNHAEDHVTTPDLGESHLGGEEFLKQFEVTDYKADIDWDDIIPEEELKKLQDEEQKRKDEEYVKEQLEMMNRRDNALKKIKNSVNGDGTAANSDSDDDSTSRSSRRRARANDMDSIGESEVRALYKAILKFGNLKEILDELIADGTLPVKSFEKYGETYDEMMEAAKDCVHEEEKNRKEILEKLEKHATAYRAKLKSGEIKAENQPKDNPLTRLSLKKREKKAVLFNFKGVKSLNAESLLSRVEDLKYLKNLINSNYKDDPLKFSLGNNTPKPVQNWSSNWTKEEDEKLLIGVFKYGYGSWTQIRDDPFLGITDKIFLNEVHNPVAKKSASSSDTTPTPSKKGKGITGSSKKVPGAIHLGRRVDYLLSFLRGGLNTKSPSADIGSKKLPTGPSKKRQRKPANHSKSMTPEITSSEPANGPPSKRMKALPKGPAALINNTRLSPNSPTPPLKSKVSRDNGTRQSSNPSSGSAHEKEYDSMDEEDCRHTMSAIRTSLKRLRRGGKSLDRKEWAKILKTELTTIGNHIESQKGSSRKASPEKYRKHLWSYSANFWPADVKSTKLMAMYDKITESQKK

For the compound `Cc1cnn(CC2CCCN2C(=O)c2cc(Cl)ccc2F)c1` (stereo not given), the Percent Effect in test [1] was -1.32%; in [2], 2.6%; in test [3], -6.93%; in the test with Trypanosoma cruzi, -0.933%; in test [4], 5.12%; in [5], 4.91%. Further, the Percent Effect in the test listed under Homo sapiens was 10.8%; in test [6] it was -1.96%; in test [7], -2.35%; in [8] it was 2.99%.

As to `Cc1c(CN2CCCC(c3[nH]ncc3S(C)(=O)=O)C2)cnn1C` (stereo not given), the Percent Effect is -2.55% in [1]; 22.7% in [2]; -0.226% in [3]; 3.94% in the test on Trypanosoma cruzi; -5.75% in [4]; 12.5% in [5]. Also, the Percent Effect in the test listed under Homo sapiens was 11.7%; in test [6], 3.17%; in test [7], 17.5%; in test [8], -24.1%.

Regarding `CN(C)CCCn1ccnc1C1CCCN(c2cc(N)ncn2)C1` (stereo not given), the Percent Effect in [1] is -10.5%; in [2], 2.7%; in [3], 2.22%; with Trypanosoma cruzi it was -3.59%; in test [4], -2.45%; in test [5], 4.97%. The Percent Effect in the test filed under Homo sapiens is -11%; in test [6], 7.98%; in [7] it was 4.88%; in [8], 4.53%.

For `O=C(NCCc1coc(-c2ccc(F)cc2)n1)NC1CCC(O)CC1` (stereo not given), the Percent Effect in test [1] was -5.41%; in test [2], 21.3%; in test [3], 5.86%; in the test on Trypanosoma cruzi it was 5.82%; in test [4], -0.887%; in [5], 15.7%. The Percent Effect was 6.59% in the test filed under Homo sapiens, 5.79% in test [6], 15.4% in test [7] and -15.6% in [8].

Take `CC1(C)OCC(CNC(=O)c2cnn(-c3cc(Cl)ccc3Cl)c2N)O1` (stereo not given): the Percent Effect in test [1] was 3.78%; in [2], 9.33%; in test [3], -9.42%; in the test with Trypanosoma cruzi, -1.97%; in [4], 3.98%; in test [5], 17.1%. Besides, the Percent Effect was 11.8% in the test filed under Homo sapiens, 0% in [6], 7.5% in [7] and -20.1% in test [8].

Take `Cc1ncncc1C(=O)Nc1cnn(CC(=O)NC2CCCC2)c1`: the Percent Effect in test [1] was -3.38%; in test [2], 20%; in test [3], 2.3%; in the test with Trypanosoma cruzi, 2.96%; in test [4], -0.443%; in test [5], 10.8%. Moreover, the Percent Effect is 8.96% in the test listed under Homo sapiens, 1.06% in [6], 12.5% in test [7] and -20.3% in test [8].

Consider `CCn1nc2c(cc1=O)CN(Cc1nc(-c3ccsc3)no1)CC2`, for which the Percent Effect in test [1] is -2.79%; in test [2], 0%; in [3], 3.78%; in the test with Trypanosoma cruzi it was -0.282%; in test [4], 6.56%; in [5], 4.18%. Moreover, the Percent Effect is 27.8% in the test listed under Homo sapiens, 4.31% in [6], 6.02% in [7] and -6.49% in test [8].

Regarding `O=C(Cn1cc(-c2ccccc2)ncc1=O)Nc1ccncc1`, the Percent Effect in [1] is -7.06%; in test [2], 5.41%; in [3], 4.3%; in the test with Trypanosoma cruzi, -0.097%; in test [4], 3.85%; in [5], 20%. The Percent Effect is -4.45% in the test filed under Homo sapiens, 6.92% in test [6], 17.1% in test [7] and 90.8% in test [8].

These data come from ChEMBL document CHEMBL3988442, “University of Dundee, Small-Polar-MMV Screening Library” (2021).
